Laboratory results from the supplement of paper PMC6555819.

These sequences were tested on LXRb:RXRa (NR concentration 270 nM, RXRa partner concentration 90 nM) (assay: PBM binding z-score (relative to random genomic background probes); higher = stronger binding; sequences stand for … in GC…GCGATTGACAGCGTAGAATGAAGG).
Method in brief: (§1)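 Custom Agilent 4×180K protein-binding microarrays carried double-stranded probes, each with a 34-nt variable region. These regions held direct-repeat seeds, single-nucleotide variants, half-site ablations and random human genomic background sequences. Ligand-free nuclear receptor dimers were incubated on the arrays for 1 h, antibodies against each partner (one per run) detected binding, and scanned fluorescence was regression-normalized. Binding z-scores take the random background probes as reference.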

Point of comparison: CAAACTAGGTCACCGGAAGGTCAAGGTCCGCATG, PBM binding z-score 4.58. Against it:
- ATCGAAAGGTAGACGAGGTGAGTATACACCGTTT — lower, -0.306
- CAGCCTAGGTCAGGGCCGGTATAGGAGGAACGTT — lower, 0.466
- CAAACTAGGTCAAGAGGTCGAAGTCCGCTTCCCG — lower, 2.77
- TAGCCTAGGTCATTGGGGCAGTATAGTACGCATC — lower, 3.42
- CGAACTAGGTCATTGACAGGACAGTGAATAGTAA — lower, 2.07
- AGATGTAGGTTACATCCGGGTCATTCAGGCTATG — lower, 2.54
- CAAACTAGGTCAAAGAGGTCAAAGTCCGTGCGTA — higher, 5.91
- CATACAGGGTCAGCTAGGCCAGGGTAGGGACGGC — lower, 1.98
- GCTTACGGGTCGAAGGTTATAGCATGAATAGAAT — lower, 2.51
- CCTATTGGGCCACGAAAGGTCATTGATTCAGTGA — lower, 4.14
- CCCACTGGGCCAAAGGTCATTGATTCCAATGCTC — higher, 4.72
- CCGACTGGGGCAAAAGTTACCATACTCAGTACGA — lower, -0.0156
- ACTAGCAGGCCAAGTTTGGGTCACTCTAACAAAG — lower, 0.217
- CGAACTAAGTCAGAACAGGACAGTGAAGGATGAT — lower, -0.842
- ACAGACAGTTGATGAAGGTAACTCAGGCTATCAT — lower, -0.191
- ATCTCTAGGTAACCAAGTTCAGTGGATGCCGAAC — lower, 0.38
- CCTTACGGGTCACTGACAGTTTATAGCATTTGGA — lower, 3.4
- AGGCAAAGTTCAGGACGAGGTAACGTAAAGCACG — lower, 1.9
- CGTCCAAGGCCAGCAGGTCAGTGAAAGCGACGTG — lower, -0.00321
- ATCTCTAGGTAAGACTCAGTGCAGTGAAGAACGC — lower, -0.0859
- CCGACTGGGGCATAAGGTTAACATAAGCCAGCCC — lower, 0.945
- CCTAGCAGGCCAGGGTCACTCATGCATTTCGCTT — lower, 1.72
- CAAACTAGGTCAAGAGGTCATAGTCCGCTTCCCG — higher, 4.74
- ATCTCTAGGTAAGAGTCAGTTCAGTGAAGAACGC — lower, 0.262
- GGAACGAGGGCGAGTTGATAGCAGAGTTTGATGG — lower, -0.523
- CGTCAATGTTCAAGGTAACGTAACAGAAAGCAGC — lower, 0.0792
- CCTACTGGGCCAAGGGCATTGATCAGTCAAAGCA — lower, -0.601
- ATATGTCGGTTATCGGGTCATTCAGTTTGCGCAT — lower, 2.54
- GCTAGCAGGCCATTTGGGTCACTCAGTGACGGGC — lower, -0.133
- CATTACGGGTCAAGGTTATAGCACGGGTGGTACG — lower, 3.61
- TCTCGGAGGACACGAAAGGTCATAGCTCGACATC — lower, 4.45
- CCGGACAGGTGAAAGGTAACTCAGTCTGGTACGC — lower, 0.874
- CCAGACAGGTGAGAAGGTAACTTAGCCTCGATTA — lower, 0.0826
- TCGAGTAGGTTAGTCGGGGCATTCAACCAACATA — lower, 0.776
- CCTTGCAGGCCAATCTGGGTCACTCAAGGCTTGA — lower, 1.1
- CTCGAAAGGTCGGTTGAGGTGAGTACACGGATAA — lower, 1.5
- CCTGCTAGGTCGATGGTCAGCTAAAGCAGCTCGC — lower, -0.279
- CCTCGGAGGACAGAAGGTCAGGGCTGTCCGCTTT — lower, 1.07
- CCTACTGGGCCAAGGTCAATGATCAGTCAAAGCA — lower, 2.32

The sequences below were run on LXRb homodimer (NR concentration 270 nM) in the same assay as above.
Method in brief: as §1

Point of comparison: ATCTCTAGGTAACCAAGTTCAGTGGATGCCGAAC, PBM binding z-score 0.373. Against it:
- ATCGAAAGGTAGACGAGGTGAGTATACACCGTTT — lower, -0.37
- CAGCCTAGGTCAGGGCCGGTATAGGAGGAACGTT — lower, -1.51
- CAAACTAGGTCAAGAGGTCGAAGTCCGCTTCCCG — higher, 0.502
- TAGCCTAGGTCATTGGGGCAGTATAGTACGCATC — higher, 0.997
- CGAACTAGGTCATTGACAGGACAGTGAATAGTAA — lower, 0.0276
- AGATGTAGGTTACATCCGGGTCATTCAGGCTATG — lower, 0.043
- CAAACTAGGTCAAAGAGGTCAAAGTCCGTGCGTA — higher, 2.23
- CATACAGGGTCAGCTAGGCCAGGGTAGGGACGGC — higher, 0.437
- GCTTACGGGTCGAAGGTTATAGCATGAATAGAAT — lower, -0.371
- CCTATTGGGCCACGAAAGGTCATTGATTCAGTGA — lower, 0.248
- CCCACTGGGCCAAAGGTCATTGATTCCAATGCTC — higher, 0.641
- CCGACTGGGGCAAAAGTTACCATACTCAGTACGA — lower, -0.764
- ACTAGCAGGCCAAGTTTGGGTCACTCTAACAAAG — lower, -0.928
- CGAACTAAGTCAGAACAGGACAGTGAAGGATGAT — lower, -0.576
- ACAGACAGTTGATGAAGGTAACTCAGGCTATCAT — lower, 0.0371
- CAAACTAGGTCACCGGAAGGTCAAGGTCCGCATG — higher, 0.998
- CCTTACGGGTCACTGACAGTTTATAGCATTTGGA — lower, -0.118
- AGGCAAAGTTCAGGACGAGGTAACGTAAAGCACG — lower, 0.202
- CGTCCAAGGCCAGCAGGTCAGTGAAAGCGACGTG — lower, -1.05
- ATCTCTAGGTAAGACTCAGTGCAGTGAAGAACGC — higher, 0.687
- CCGACTGGGGCATAAGGTTAACATAAGCCAGCCC — lower, -1.21
- CCTAGCAGGCCAGGGTCACTCATGCATTTCGCTT — lower, -0.832
- CAAACTAGGTCAAGAGGTCATAGTCCGCTTCCCG — higher, 1.48
- ATCTCTAGGTAAGAGTCAGTTCAGTGAAGAACGC — higher, 0.685
- GGAACGAGGGCGAGTTGATAGCAGAGTTTGATGG — lower, -0.787
- CGTCAATGTTCAAGGTAACGTAACAGAAAGCAGC — lower, 0.0791
- CCTACTGGGCCAAGGGCATTGATCAGTCAAAGCA — lower, -1.35
- ATATGTCGGTTATCGGGTCATTCAGTTTGCGCAT — higher, 0.586
- GCTAGCAGGCCATTTGGGTCACTCAGTGACGGGC — lower, -1.43
- CATTACGGGTCAAGGTTATAGCACGGGTGGTACG — higher, 1.18
- TCTCGGAGGACACGAAAGGTCATAGCTCGACATC — higher, 0.51
- CCGGACAGGTGAAAGGTAACTCAGTCTGGTACGC — lower, -0.858
- CCAGACAGGTGAGAAGGTAACTTAGCCTCGATTA — lower, -0.355
- TCGAGTAGGTTAGTCGGGGCATTCAACCAACATA — lower, -0.298
- CCTTGCAGGCCAATCTGGGTCACTCAAGGCTTGA — lower, -0.539
- CTCGAAAGGTCGGTTGAGGTGAGTACACGGATAA — lower, -0.0877
- CCTGCTAGGTCGATGGTCAGCTAAAGCAGCTCGC — lower, -0.599
- CCTCGGAGGACAGAAGGTCAGGGCTGTCCGCTTT — lower, -1.01
- CCTACTGGGCCAAGGTCAATGATCAGTCAAAGCA — lower, -0.518
